# Assay results reported in PubChem BioAssay (NCI).
# Compounds without any hit were thinned out: in the full panel of roughly 83,000, 20% have a hit.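 Plates (96-well) were seeded with cells, treated with compound at one concentration, and incubated for 48 hours before percent growth was determined.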 A number with no mark means an inactive call. Active and inactive are the calls of the source. How the source made its calls: active means growth percent below 10; inactive means the rest.
# Key:
# Assay in all cases: NCI-60 one-dose screen, 48 h (100 = growth as untreated, 0 = no growth, -100 = all killed)
# [1] = system: DU-145 prostate; conditions: 10 µM unless noted
# [2] = system: K-562 leukemia; conditions: 10 µM unless noted
# [3] = system: MALME-3M melanoma; conditions: 10 µM unless noted
# [4] = system: MDA-MB-231 breast; conditions: 10 µM unless noted
# [5] = system: RXF 393 renal; conditions: 10 µM unless noted
# [6] = system: SF-268 CNS; conditions: 10 µM unless noted
# [7] = system: SF-295 CNS; conditions: 10 µM unless noted
# [8] = system: SF-539 CNS; conditions: 10 µM unless noted
# [9] = system: UACC-257 melanoma; conditions: 10 µM
# [10] = system: M14 melanoma; conditions: 10 µM unless noted
Structure (SMILES),growth [1],growth [2],growth [3],growth [4],growth [5],growth [6],growth [7],growth [8],growth [9],growth [10]
COC(=O)c1cc(-c2cccs2)c(C#N)c(N)c1C#N,109%,104%,116%,94.3%,108%,99.5%,103%,101%,100%,110%
Cc1cccc(NC(=O)c2sc3nc4c(cc3c2N)CCC4)c1C,10.6%,13.8%,45.5%,30.6%,-4.81% (active),35.1%,4.77% (active),1.33% (active),54.8%,19.1%
CCCCCCCCCCn1cc[n+](C)c1,75.4%,64.2%,8.94% (active),41.5%,-20.8% (active),58.7%,9.99% (active),30.5%,-12.4% (active),24.6%
CCn1cc(C(=O)O)c(=O)c2cc(F)c(N3CCN(S(=O)(=O)c4ccc(OC)c(OC)c4)CC3)cc21,108%,101%,93.6%,103%,109%,88.9%,93.8%,90.8%,106%,44.1%
CN1C(=O)[C@H]2c3c1cccc3[C@@]13NC(=O)O[C@H]1[C@H](CCC3(C)C)C2(C)C,106%,82.6%,110%,88.6%,101%,95.2%,75%,98%,104%,108%
Cc1ccc2nc(-c3c(CCCO)noc3N)[nH]c(=O)c2c1,117%,68%,96.6%,105%,153%,111%,99.6%,97.3%,–,107%
O=P([O-])(O)OP(=O)([O-])O.[NH-][C@H]1CCCC[C@@H]1[NH-].[OH-].[OH-].[Pt+4],109%,110%,111%,107%,115%,101%,87.1%,105%,–,120%
CCCCCCCCCCCCCCCCC(Br)C(=O)O (stereo not drawn),116%,86.1%,98.3%,115%,105%,112%,93.8%,86.4%,110%,101%
Oc1ccc(Cl)cc1-c1cc(-c2ccc(Cl)cc2)n[nH]1,78.1%,39.9%,61.3%,37.5%,72.9%,66.7%,95.3%,91.9%,88.1%,76.7%
COc1cc(NCCCN=C(N)NC(N)=NC(C)C)c2ncccc2c1,106%,44.6%,-24.2% (active),64.9%,94.8%,44.1%,87.5%,21.7%,45.1%,65.3%
O=c1oc2cc(OS(=O)(=O)c3ccccc3)c(Cl)cc2c2c1CCCCCC2,93.6%,84.9%,106%,89.4%,90.8%,100%,92.6%,78.4%,92.8%,80.3%
O=S(=O)(NCCNc1cc(-c2cn(-c3ccccc3)nc2-c2ccccc2)ccn1)c1ccc(F)cc1,88.3%,54.3%,101%,80.1%,75.1%,83.2%,87.6%,103%,–,87%
COc1ccc(/C(=N/O)c2cc(F)c(F)c(OC)c2F)cc1O,16.9%,10.3%,60.7%,47.8%,16.7%,48.1%,1.83% (active),-22.8% (active),–,15.4%
CC1Cc2c(N(C)C)ncnc2N(C)c2ccc(O)cc21 (stereo not drawn),101%,36.5%,89.5%,87.2%,95.2%,87.4%,91.8%,91.3%,–,73.7%
CCn1cc(C(=O)O)c(=O)c2cc(F)c(N3CCN(S(=O)(=O)c4ccc(Cl)cc4Cl)CC3)cc21,11.6%,10.9%,-19.8% (active),25.5%,27.9%,24.6%,-32% (active),8.88% (active),-15.2% (active),15.9%
CCCCCCC[C@@H](O)CC(=O)N[C@H](CCCCN)C(=O)N[C@H](Cc1c[nH]c2ccccc12)C(=O)NC(CCCCN)C(=O)N[C@H](CC(C)C)C(=O)N[C@H](Cc1ccccc1)C(=O)N[C@H](CCCCN)C(=O)N[C@H](CCCCN)C(=O)N[C@H](CC(C)C)C(=O)N1CCCC1C(=O)N[C@H](CCCCN)C(=O)N[C@H](Cc1ccccc1)C(=O)N[C@H](CC(C)C)C(=O)N[C@H](Cc1c[nH]cn1)C(=O)N[C@H](CC(C)C)C(=O)N[C@H](C)C(=O)N[C@H](CCCCN)C(=O)N[C@H](CCCCN)C(=O)N[C@H](Cc1ccccc1)C(=O)O (stereo partly drawn),-77.2% (active),-33.3% (active),-2.57% (active),-71.4% (active),-39% (active),-54.2% (active),-60.8% (active),-30.8% (active),-64.9% (active),-43.4% (active)
COc1ccc(C2CC(=O)Nc3c2c(C)nn3-c2nc3ccccc3[nH]2)cc1OC (stereo not drawn),86.6%,63%,38.5%,87.1%,12.2%,69.9%,-9% (active),97.7%,89%,48.1%
CCO/C=N/NC(=O)c1ccncc1,105%,108%,106%,109%,109%,101%,116%,111%,–,114%
CC[C@H](C)[C@H]1NC(=O)[C@@H](N[C@](C)(O)[C@@H](N)CC(C)C)[C@@H](C)OC(=O)[C@H](Cc2ccc(OC)cc2)N(C)C(=O)[C@@H]2CCCN2C(=O)[C@H](CC(C)C)NC(=O)[C@@H](C)C(=O)[C@H](C(C)C)OC(=O)C[C@@H]1O,-17.5% (active),2.2% (active),-21.4% (active),-15.8% (active),-33.1% (active),-1.13% (active),-52.1% (active),-27.6% (active),-24.7% (active),-75.3% (active)
COc1ccc(Cn2c(SC)nc(=O)n(Cc3ccc(Cl)cc3)c2=O)cc1,103%,92.6%,95.1%,99.4%,107%,94.1%,59.7%,106%,102%,98.6%
O=C(CNC1CCCCC1)Nc1ccc(-c2nc3ccccc3s2)cc1,89.3%,49.5%,105%,46.2%,68.5%,78.4%,85.9%,87.5%,105%,89.4%
CCC1CCc2nc3sc(C(=O)Nc4ccccc4F)c(N)c3cc2C1 (stereo not drawn),55.8%,37.8%,48.7%,69.9%,79.6%,61.5%,46.6%,75%,57.5%,44.4%
CN1CCN(c2ccc3cc(-c4nc5ccccc5[nH]4)c(=O)oc3c2)CC1,112%,43.7%,90.4%,80.2%,108%,105%,104%,93.5%,83.3%,88.8%
COc1ccc(C(=O)/C=C/c2ccc(/C=C/c3cc(OC)c(OC)c(OC)c3)cc2)cc1,68.4%,14.4%,66.8%,76.8%,71.3%,66.2%,57.9%,86.3%,72.5%,67%
CCOC(=O)[C@H](CSSc1ncnc2cc[nH]c12)NC(=O)[C@@H](C)c1ccc2cc(OC)ccc2c1,33.4%,13.5%,56.2%,28.2%,57.9%,33.1%,16.7%,11.4%,28.2%,6.45% (active)
CCC(=O)Oc1ccc2c(c1)CC[C@@H]1[C@@H]2CC[C@]2(C)C[C@H](OC(=O)CC)C[C@@H]12,79.2%,29.4%,80.1%,71.4%,86.2%,80.1%,51.6%,76.6%,–,50.5%
